# In PubChem BioAssay (NCATS):
# Inconclusive results are not listed. Entries that show only a call come without a potency. Active and inactive are the calls of the source. Unless noted, calls follow the shape of the dose curve; as a rule, active = well fitted curve in the direction sought with a large enough effect; inconclusive = small, poorly fitted or top-dose-only effect, or another doubt; inactive = no such curve, though single readings can be large; an effect the other way counts as inactive or inconclusive.
# Experiments:
# [1] = molecular target: ATP-dependent 6-phosphofructokinase (Trypanosoma brucei brucei) (UniProt O15648); test: qHTS Assay to Find Inhibitors of T. brucei phosphofructokinase: hit validation (AID 492961);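 also: luminescence reports ADP formed as PFK phosphorylates fructose-6-phosphate with ATP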
# In short: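 Reaction: 0.1 M triethanolamine pH 8.0, 5 mM MgCl2, F6P 0.5 mM, ATP 0.1 mM, PFK 1.25 nM, 45 min RT. Read-out: ADP-Glo luminescence. Analysis: concentration-response fits, classed by r2 and efficacy.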
# [2] = molecular target: Luciferin 4-monooxygenase (Photinus pyralis) (UniProt P08659); test: Biochemical firefly luciferase enzyme assay for NPC (AID 624030);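 also: purified P. pyralis luciferase at 10 nM with luciferin and ATP substrate; nearly all actives have a fitted effect of over 70% in size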
# In short: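 Counter-screen for direct inhibition of the luciferase enzyme by approved-drug library compounds, run at 10 nM enzyme in 50 mM Tris acetate (final). Luminescence was read within 5 min of enzyme-buffer addition and normalized to PTC124 versus DMSO (0%).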
# [3] = S16 Schwann cell PMP22 intronic element firefly luciferase assay (AID 624032); also: nearly all actives have a fitted effect of over 30% in size
# In short: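 Rat S16 Schwann cells stably carrying a PMP22 intronic element-driven Fluc reporter were seeded overnight, then exposed to compounds for 24 h at 37 °C. Luminescence was normalized to PTC124 (positive control) and DMSO (0% activity).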
# [4] = S16 Schwann cell PMP22 intronic element beta-lactamase assay (AID 624044; calls by dose curve; also: nearly all actives have a fitted effect of over 15% in size); details: S16 rat Schwann cells, PMP22 element beta-lactamase FRET, 24 h; ratio activity, negative = inhibition: at 38.3 µM (top of the series)
# In short: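 Rat S16 Schwann cells with beta-Lac driven by a PMP22 intronic element, compound-treated 24 h at 37 °C. LiveBLAzer FRET B/G read: 460 nm normalized to potassium clavulanate vs DMSO; 535 nm FRET as viability; concentration-effect curves classified.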
# AS120 = test: qHTS profiling for inhibitors of Plasmodium falciparum proliferation (AID 504749); also: nearly all actives have a fitted effect of over 60% in size; also: potency is read from the fitted curve at half-maximal effect; details: P. falciparum in erythrocytes, SYBR Green DNA, 72 h; series mostly up to 28.7 µM
# In short: (§1)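 P. falciparum-infected erythrocytes (0.3% parasitemia, 2.5% hematocrit final) were exposed to compounds for 72 h at 37 C in 5% CO2, then lysed with SYBR Green buffer overnight at room temperature; parasite DNA fluorescence was normalized to artemisinin and DMSO controls.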
# ATS189 = test: as above; details: P. falciparum in erythrocytes, SYBR Green DNA, 72 h; series mostly up to 28.7 µM
# In short: as §1
# C2A = test: as above; details: P. falciparum in erythrocytes, SYBR Green DNA, 72 h; series mostly up to 28.7 µM
# In short: as §1
# CP185 = test: as above; details: P. falciparum in erythrocytes, SYBR Green DNA, 72 h; series mostly up to 28.7 µM
# In short: as §1
# CP191 = test: as above; details: P. falciparum in erythrocytes, SYBR Green DNA, 72 h; series mostly up to 28.7 µM
# In short: as §1
# CP192 = test: as above; details: P. falciparum in erythrocytes, SYBR Green DNA, 72 h; series mostly up to 28.7 µM
# In short: as §1
# CP194 = test: as above; details: P. falciparum in erythrocytes, SYBR Green DNA, 72 h; series mostly up to 28.7 µM
# In short: as §1
# CP201 = test: as above; details: P. falciparum in erythrocytes, SYBR Green DNA, 72 h; series mostly up to 28.7 µM
# In short: as §1
# CP203 = test: as above; details: P. falciparum in erythrocytes, SYBR Green DNA, 72 h; series mostly up to 28.7 µM
# In short: as §1
# CP211 = test: as above; details: P. falciparum in erythrocytes, SYBR Green DNA, 72 h; series mostly up to 28.7 µM
# In short: as §1
# CP215 = test: as above; details: P. falciparum in erythrocytes, SYBR Green DNA, 72 h; series mostly up to 28.7 µM
# In short: as §1
# CP217 = test: as above; details: P. falciparum in erythrocytes, SYBR Green DNA, 72 h; series mostly up to 28.7 µM
# In short: as §1
# CP238 = test: as above; details: P. falciparum in erythrocytes, SYBR Green DNA, 72 h; series mostly up to 28.7 µM
# In short: as §1
# CP250 = test: as above; details: P. falciparum in erythrocytes, SYBR Green DNA, 72 h; series mostly up to 28.7 µM
# In short: as §1
# CP252 = test: as above; details: P. falciparum in erythrocytes, SYBR Green DNA, 72 h; series mostly up to 28.7 µM
# In short: as §1
# CP256 = test: as above; details: P. falciparum in erythrocytes, SYBR Green DNA, 72 h; series mostly up to 28.7 µM
# In short: as §1
# CP262 = test: as above; details: P. falciparum in erythrocytes, SYBR Green DNA, 72 h; series mostly up to 28.7 µM
# In short: as §1
# CP265 = test: as above; details: P. falciparum in erythrocytes, SYBR Green DNA, 72 h; series mostly up to 28.7 µM
# In short: as §1
# CP297 = test: as above; details: P. falciparum in erythrocytes, SYBR Green DNA, 72 h; series mostly up to 28.7 µM
# In short: as §1
# CP305 = test: as above; details: P. falciparum in erythrocytes, SYBR Green DNA, 72 h; series mostly up to 28.7 µM
# In short: as §1
# CP329 = test: as above; details: P. falciparum in erythrocytes, SYBR Green DNA, 72 h; series mostly up to 28.7 µM
# In short: as §1
# CP335 = test: as above; details: P. falciparum in erythrocytes, SYBR Green DNA, 72 h; series mostly up to 28.7 µM
# In short: as §1
# Dd2 = test: as above; details: P. falciparum in erythrocytes, SYBR Green DNA, 72 h; series mostly up to 28.7 µM
# In short: as §1
# ECU = test: as above; details: P. falciparum in erythrocytes, SYBR Green DNA, 72 h; series mostly up to 28.7 µM
# In short: as §1
# FAB9 = test: as above; details: P. falciparum in erythrocytes, SYBR Green DNA, 72 h; series mostly up to 28.7 µM
# In short: as §1
# ICS = test: as above; details: P. falciparum in erythrocytes, SYBR Green DNA, 72 h; series mostly up to 28.7 µM
# In short: as §1
# JCK = test: as above; details: P. falciparum in erythrocytes, SYBR Green DNA, 72 h; series mostly up to 28.7 µM
# In short: as §1
# N140 = test: as above; details: P. falciparum in erythrocytes, SYBR Green DNA, 72 h; series mostly up to 28.7 µM
# In short: as §1
# PC15 = test: as above; details: P. falciparum in erythrocytes, SYBR Green DNA, 72 h; series mostly up to 28.7 µM
# In short: as §1
# PC26 = test: as above; details: P. falciparum in erythrocytes, SYBR Green DNA, 72 h; series mostly up to 28.7 µM
# In short: as §1
# PC49 = test: as above; details: P. falciparum in erythrocytes, SYBR Green DNA, 72 h; series mostly up to 28.7 µM
# In short: as §1
# SC27B = test: as above; details: P. falciparum in erythrocytes, SYBR Green DNA, 72 h; series mostly up to 28.7 µM
# In short: as §1
# TAB113 = test: as above; details: P. falciparum in erythrocytes, SYBR Green DNA, 72 h; series mostly up to 28.7 µM
# In short: as §1
# W2 = test: as above; details: P. falciparum in erythrocytes, SYBR Green DNA, 72 h; series mostly up to 28.7 µM
# In short: as §1
# [5] = molecular target: Cytochrome P450 3A4 (Homo sapiens) (UniProt P08684); test: qHTS Assay for Activators of Cytochrome P450 3A4 (AID 885); also: nearly all actives have a fitted effect of over 65% in size
# In short: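 Quantitative HTS format: compounds preincubated with 20nM human CYP3A4 and Luciferin-PPXE substrate at KM, reaction started by NADPH regeneration, stopped after 60 min, luciferase luminescence read 20 min later.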
# [6] = molecular target: Alpha-galactosidase (Coffea arabica) (UniProt Q42656); test: Counterscreen for Glucocerebrosidase Inhibitors: qHTS Assay for Coffee Bean alpha-Galactosidase at pH 4.5 (AID 957)
# In short: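 AC50 values derive from Hill-equation modeling of concentration-response data, normalized to no-enzyme and full-activity controls. The pH 4.5 citrate assay used 2 nM coffee bean enzyme and 80 uM fluorogenic substrate for 20 min.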
# [7] = molecular target: Alpha-galactosidase (Coffea arabica) (UniProt Q42656); test: Counterscreen for Glucocerebrosidase Inhibitors: qHTS Assay for Coffee Bean alpha-Galactosidase at pH 5.9 (AID 998)
# In short: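 Green coffee bean enzyme (2 nM final) was incubated with compounds (0.7 nM–77 uM) and 4-methylumbelliferyl alpha-D-galactopyranoside (80 uM) in citrate buffer pH 5.9, 20 min at room temperature. High-pH stop; fluorescence 365/440 nm; AC50 from Hill fits.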
# [8] = Nrf2 qHTS screen for inhibitors: Validation (AID 493153; active = well fitted inhibition curve with a large enough effect in the main read-out, with a control signal flat, not every such curve was filed as active; also: potency is read from the fitted curve at half-maximal effect); details: A549 ARE-Fluc reporter, 18-24 h; Potency: luciferase luminescence; viability change: measured here: cytotoxicity max response
# In short: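 Dose-response validation uses reporter A549 cells with firefly luciferase under an antioxidant response element. Compounds stay on cells 18-24 h at 37°C, and luminescence indicates Nrf2-driven transcription.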
# [9] = Inducers of the Endoplasmic Reticulum Stress Response (ERSR) in human glioma: Validation (AID 504836)
# In short: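 Stably transfected U87-MG human glioma cells carrying a GRP78-based luminescent sensor were seeded at 1000 cells/well, pin-dosed with compounds and incubated 16 h. Luciferase reagent was then added, and end-point luminescence was read after 10 min at room temperature.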
# [10] = qHTS for Inhibitors of ATXN expression: Validation (AID 588378); details: cell-based ATXN2 expression reporter assay, luminescence; also: potency is read from the fitted curve at half-maximal effect; nearly all actives have a fitted effect of over 75% in size
# In short: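 Validation of ATXN2 expression inhibitors uses a cell-based luciferase fusion reporter in HEK293 cells, with 24 h compound exposure and paired viability (fluorescence) and reporter (luminescence) end-point reads.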
# [11] = molecular target: Ubiquitin carboxyl-terminal hydrolase 1 (Homo sapiens) (UniProt O94782); test: Inhibitors of USP1/UAF1: Pilot qHTS (AID 504865); also: nearly all actives have a fitted effect of over 35% in size; also: potency is read from the fitted curve at half-maximal effect
# In short: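 Kinetic fluorescence assay: 1nM USP1/UAF1, 15 min compound preincubation, then 150nM Ub-Rho; 480/540 nm.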
# [12] = molecular target: Peroxisome proliferator-activated receptor delta (Homo sapiens) (UniProt Q03181); test: qHTS assay for small molecule agonists of peroxisome proliferator-activated receptor delta signaling (AID 588534; calls by dose curve)
# In short: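 Reporter cells were plated and held 5 hrs at 37 C before compounds were added. After 18 hrs at 37 C, CCF4 dye was loaded for 2 hrs at RT and fluorescence measured.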
# [13] = molecular target: DNA dC->dU-editing enzyme APOBEC-3G (Homo sapiens) (UniProt Q9HC16); test: qHTS for inhibitors of Vif-A3G interactions: Validation (AID 588379)
# In short: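 HeLa cells stably expressing Vif and A3G-eYFP, 700 cells/well, incubated overnight at 37 deg C, then exposed to compound overnight at 37 deg C. Inhibition of Vif-mediated degradation read as increased yellow fluorescence (Ex 488/Em 500-530) by laser-scanning cytometry.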
# Chain of Ubiquitin carboxyl-terminal hydrolase 1 (Homo sapiens) (O94782 whole entry, looked up): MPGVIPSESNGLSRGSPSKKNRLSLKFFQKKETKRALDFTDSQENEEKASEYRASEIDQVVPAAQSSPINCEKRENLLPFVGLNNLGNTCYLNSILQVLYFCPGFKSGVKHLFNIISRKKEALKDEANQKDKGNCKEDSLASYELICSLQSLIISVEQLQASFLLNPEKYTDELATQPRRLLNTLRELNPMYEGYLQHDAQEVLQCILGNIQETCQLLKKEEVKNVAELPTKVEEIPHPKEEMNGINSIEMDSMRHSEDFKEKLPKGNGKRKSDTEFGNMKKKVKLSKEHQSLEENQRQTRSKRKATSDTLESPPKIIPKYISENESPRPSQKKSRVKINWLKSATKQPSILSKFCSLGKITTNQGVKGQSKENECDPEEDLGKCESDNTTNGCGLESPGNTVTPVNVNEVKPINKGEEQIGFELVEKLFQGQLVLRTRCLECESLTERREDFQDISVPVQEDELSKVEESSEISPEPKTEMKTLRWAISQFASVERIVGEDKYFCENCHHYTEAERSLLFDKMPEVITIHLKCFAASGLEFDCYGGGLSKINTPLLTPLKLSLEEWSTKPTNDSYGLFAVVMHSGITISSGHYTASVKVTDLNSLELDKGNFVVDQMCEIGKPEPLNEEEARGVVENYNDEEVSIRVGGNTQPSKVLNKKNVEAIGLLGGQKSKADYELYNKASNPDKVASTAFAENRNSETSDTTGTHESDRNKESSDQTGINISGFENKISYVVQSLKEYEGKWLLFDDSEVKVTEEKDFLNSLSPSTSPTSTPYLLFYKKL
# Chain of Alpha-galactosidase (Coffea arabica) (Q42656 whole entry, looked up): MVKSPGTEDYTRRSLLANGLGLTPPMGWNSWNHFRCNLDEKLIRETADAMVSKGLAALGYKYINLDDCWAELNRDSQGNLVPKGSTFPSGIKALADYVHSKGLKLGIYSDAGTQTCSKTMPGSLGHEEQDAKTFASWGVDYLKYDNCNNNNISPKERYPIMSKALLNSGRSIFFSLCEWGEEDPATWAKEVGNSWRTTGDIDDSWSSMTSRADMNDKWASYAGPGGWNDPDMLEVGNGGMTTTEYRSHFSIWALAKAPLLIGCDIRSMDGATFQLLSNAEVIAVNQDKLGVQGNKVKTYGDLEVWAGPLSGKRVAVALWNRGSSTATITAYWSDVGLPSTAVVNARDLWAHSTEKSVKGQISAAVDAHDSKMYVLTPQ
# Chain of DNA dC->dU-editing enzyme APOBEC-3G (Homo sapiens) (Q9HC16 whole entry, looked up): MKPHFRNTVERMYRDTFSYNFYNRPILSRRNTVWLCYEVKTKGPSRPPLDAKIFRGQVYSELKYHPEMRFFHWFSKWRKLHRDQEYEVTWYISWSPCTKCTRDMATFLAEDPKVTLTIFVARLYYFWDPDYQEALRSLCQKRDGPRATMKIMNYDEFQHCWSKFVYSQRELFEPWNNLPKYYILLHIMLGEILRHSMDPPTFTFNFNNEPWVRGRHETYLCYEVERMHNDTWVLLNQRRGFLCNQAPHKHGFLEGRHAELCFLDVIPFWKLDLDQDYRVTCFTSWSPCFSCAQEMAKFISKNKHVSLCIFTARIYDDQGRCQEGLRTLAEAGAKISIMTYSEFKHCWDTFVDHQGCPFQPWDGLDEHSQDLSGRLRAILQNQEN
# Chain of Luciferin 4-monooxygenase (Photinus pyralis) (P08659 whole entry, looked up): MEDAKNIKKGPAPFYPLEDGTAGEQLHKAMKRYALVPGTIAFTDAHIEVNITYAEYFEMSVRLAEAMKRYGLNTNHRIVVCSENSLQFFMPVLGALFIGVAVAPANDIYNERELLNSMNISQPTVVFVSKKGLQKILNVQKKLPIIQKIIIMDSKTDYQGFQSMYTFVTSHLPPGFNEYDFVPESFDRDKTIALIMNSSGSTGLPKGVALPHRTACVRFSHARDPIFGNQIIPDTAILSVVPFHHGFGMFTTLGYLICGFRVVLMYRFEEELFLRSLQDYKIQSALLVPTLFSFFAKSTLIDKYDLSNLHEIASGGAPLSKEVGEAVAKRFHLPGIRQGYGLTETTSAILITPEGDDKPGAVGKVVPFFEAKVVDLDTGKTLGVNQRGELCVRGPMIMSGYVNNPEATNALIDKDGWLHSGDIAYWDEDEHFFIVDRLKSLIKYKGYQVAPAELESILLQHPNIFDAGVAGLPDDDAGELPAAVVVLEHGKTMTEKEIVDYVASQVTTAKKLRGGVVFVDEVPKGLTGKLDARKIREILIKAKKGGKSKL
# Chain of Cytochrome P450 3A4 (Homo sapiens) (P08684 whole entry, looked up): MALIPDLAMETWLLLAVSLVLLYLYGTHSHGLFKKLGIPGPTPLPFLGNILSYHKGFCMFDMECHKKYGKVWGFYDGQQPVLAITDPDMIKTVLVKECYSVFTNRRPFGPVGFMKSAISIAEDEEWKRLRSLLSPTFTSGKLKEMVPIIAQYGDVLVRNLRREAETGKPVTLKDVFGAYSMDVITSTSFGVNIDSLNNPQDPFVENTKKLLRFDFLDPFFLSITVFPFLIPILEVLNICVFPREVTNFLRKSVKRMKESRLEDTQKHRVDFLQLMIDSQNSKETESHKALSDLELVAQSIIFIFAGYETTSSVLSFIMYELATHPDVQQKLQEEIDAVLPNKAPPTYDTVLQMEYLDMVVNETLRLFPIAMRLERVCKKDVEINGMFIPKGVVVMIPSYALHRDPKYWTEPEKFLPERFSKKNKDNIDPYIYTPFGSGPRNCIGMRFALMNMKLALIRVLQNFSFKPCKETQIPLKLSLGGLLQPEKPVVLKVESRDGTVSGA
# Chain of ATP-dependent 6-phosphofructokinase (Trypanosoma brucei brucei) (O15648 whole entry, looked up): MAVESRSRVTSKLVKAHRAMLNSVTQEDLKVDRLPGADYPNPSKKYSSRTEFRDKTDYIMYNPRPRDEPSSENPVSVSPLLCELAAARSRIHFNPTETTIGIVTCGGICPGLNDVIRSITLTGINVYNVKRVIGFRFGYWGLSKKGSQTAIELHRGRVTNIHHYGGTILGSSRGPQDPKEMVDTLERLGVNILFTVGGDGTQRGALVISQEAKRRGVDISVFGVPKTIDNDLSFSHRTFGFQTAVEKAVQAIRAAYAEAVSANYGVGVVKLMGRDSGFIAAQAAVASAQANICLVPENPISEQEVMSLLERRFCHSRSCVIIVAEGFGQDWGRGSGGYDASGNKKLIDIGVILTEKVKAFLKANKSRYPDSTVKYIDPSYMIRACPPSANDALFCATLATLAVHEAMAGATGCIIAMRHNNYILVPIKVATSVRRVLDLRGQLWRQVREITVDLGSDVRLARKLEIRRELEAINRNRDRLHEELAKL
# Chain of Peroxisome proliferator-activated receptor delta (Homo sapiens) (Q03181 whole entry, looked up): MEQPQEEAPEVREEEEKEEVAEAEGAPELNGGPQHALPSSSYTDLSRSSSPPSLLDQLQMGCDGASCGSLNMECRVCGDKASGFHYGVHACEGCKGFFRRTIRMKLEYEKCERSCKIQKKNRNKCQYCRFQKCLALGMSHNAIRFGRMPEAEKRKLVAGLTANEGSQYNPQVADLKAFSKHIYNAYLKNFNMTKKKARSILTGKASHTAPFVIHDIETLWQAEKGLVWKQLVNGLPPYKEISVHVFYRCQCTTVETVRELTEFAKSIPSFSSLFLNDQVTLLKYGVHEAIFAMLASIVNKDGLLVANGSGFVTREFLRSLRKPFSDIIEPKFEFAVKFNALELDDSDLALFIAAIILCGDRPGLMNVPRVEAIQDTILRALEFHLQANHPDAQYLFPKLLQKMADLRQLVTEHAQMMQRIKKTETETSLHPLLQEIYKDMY
compound,measurement,setting,value
CN(C)C1C(=O)C(C(N)=O)C(=O)C2(O)C(=O)C3C(=O)c4c(O)cccc4C(C)(O)C3C(O)C12 (stereo not drawn),outcome,[1],inactive
same,Potency,[2],inactive
same,Potency,[3],inactive
same,Potency,[4],inactive
same,Potency,AS120,inactive
same,Potency,ATS189,inactive
same,Potency,C2A,inactive
same,Potency,CP185,inactive
same,Potency,CP191,inactive
same,Potency,CP192,inactive
same,Potency,CP194,inactive
same,Potency,CP201,inactive
same,Potency,CP203,inactive
same,Potency,CP211,inactive
same,Potency,CP215,inactive
same,Potency,CP217,inactive
same,Potency,CP238,inactive
same,Potency,CP250,inactive
same,Potency,CP252,inactive
same,Potency,CP256,inactive
same,Potency,CP262,inactive
same,Potency,CP265,inactive
same,Potency,CP297,inactive
same,Potency,CP305,inactive
same,Potency,CP329,inactive
same,Potency,CP335,6.01 µM (active)
same,Potency,Dd2,3.55 µM (active)
same,Potency,ECU,inactive
same,Potency,FAB9,inactive
same,Potency,ICS,2.82 µM (active)
same,Potency,JCK,inactive
same,Potency,N140,inactive
same,Potency,PC15,inactive
same,Potency,PC26,inactive
same,Potency,PC49,inactive
same,Potency,SC27B,inactive
same,Potency,TAB113,inactive
same,Potency,W2,6.75 µM (active)
CC[C@@H](CO)Nc1nc(NCc2ccccc2)c2ncn(C(C)C)c2n1,Potency,[5],inactive
same,outcome,[6],inactive
same,outcome,[7],inactive
same,Potency,[8],18.4 µM (active)
same,viability change,[8],-22.6%
same,outcome,[9],inactive
same,Potency,[10],31.6 µM (active)
CC(C)(C)c1ccc(/C=C/C(=O)Nc2ccc3c(c2)OCCO3)cc1,outcome,[9],inactive
O=[N+]([O-])c1ccc2c(c1)S(=O)(=O)C=C2,outcome,[9],inactive
Cc1cc2nc3c(=O)[nH]c(=O)nc-3n(C[C@H](O)[C@H](O)[C@H](O)COP(=O)(O)OP(=O)(O)OC[C@H]3O[C@@H](n4cnc5c(N)ncnc54)[C@H](O)[C@@H]3O)c2cc1C,Potency,[11],50.1 µM (active)
c1cnc2c(c1)ccc1cccnc12,outcome,[6],inactive
same,outcome,[7],inactive
same,outcome,[9],inactive
same,outcome,[12],inactive
NCCCCC(NC(CCc1ccccc1)C(=O)O)C(=O)N1CCCC1C(=O)O (stereo not drawn),Potency,[11],inactive
COC1=C(OC)C(=O)c2ccccc2C1=O,outcome,[6],inactive
same,outcome,[9],inactive
CN[C@@H](CC(C)C)C(=O)N[C@@H]1C(=O)N[C@H](CC(N)=O)C(=O)N[C@@H]2C(=O)N[C@H]3C(=O)N[C@H](C(=O)N[C@H](C(=O)O)c4cc(O)cc(O)c4-c4cc3ccc4O)[C@H](O)c3ccc(c(Cl)c3)Oc3cc2cc(c3O[C@H]2O[C@@H](CO)[C@@H](O)[C@@H](O)[C@@H]2O[C@@H]2C[C@](C)(N)[C@H](O)[C@H](C)O2)Oc2ccc(cc2Cl)[C@@H]1O,Potency,[11],inactive
C[C@]12CCC3C(CC[C@]4(O)C[C@@H](O)CC[C@]34C=O)[C@@]1(O)CC[C@@H]2C1=CC(=O)OC1 (stereo partly drawn),Potency,[11],inactive
same,outcome,[13],inactive
